Bioassay records as filed in PubChem.
SMN2 splice up – increases expression of the SMN2 splice variant; HEK293 SMN2-luciferase splicing reporter, luminescence, 30-36 h; Potency, µM (series often up to 46.1 µM), for the others: top-dose activity change, positive = activation, usual class: activators; 210,000 tested, 2.8% active; further: % of control where 0% means no effect; nearly all actives have a fitted effect of over 55% in size
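HEK293 cells carry an SMN2 minigene-luciferase reporter in which exon 7 inclusion puts luciferase in frame. Cells were seeded at 2000 cells/well, attached for 10-12 hours, then exposed to compounds for 30-36 hours at 37C before ONE-Glo luminescence.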
NPC1 promoter act – activates the NPC1 promoter; Huh7 NPC1 promoter luciferase reporter, 24 h; AID 485313; Potency, µM (doses to about 9.22 µM), inactives show at the highest dose activation, hits mostly activators; 320,000 tested, 2.4% active; further: % of control where 0% means no effect; nearly all actives have a fitted effect of over 60% in size
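NPC1 promoter–luciferase Huh7 cells; 24 h compound; luminescence.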
FLuc modulator – counter-screen for miR-21 project: firefly luciferase inhibitors or activators; P08659; 360,000 tested, 6.9% active; Potency, µM (highest dose often 57.5 µM), without a hit: top-dose activity change, negative = inhibition, actives largely listed as inhibitors; purified FLuc, Km substrates, luminescence inhibition;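 further: plate controls were vehicle for no effect and reference inhibitor for full effect; nearly all actives have a fitted effect of over 55% in size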
Target sequence (P08659 whole entry, looked up): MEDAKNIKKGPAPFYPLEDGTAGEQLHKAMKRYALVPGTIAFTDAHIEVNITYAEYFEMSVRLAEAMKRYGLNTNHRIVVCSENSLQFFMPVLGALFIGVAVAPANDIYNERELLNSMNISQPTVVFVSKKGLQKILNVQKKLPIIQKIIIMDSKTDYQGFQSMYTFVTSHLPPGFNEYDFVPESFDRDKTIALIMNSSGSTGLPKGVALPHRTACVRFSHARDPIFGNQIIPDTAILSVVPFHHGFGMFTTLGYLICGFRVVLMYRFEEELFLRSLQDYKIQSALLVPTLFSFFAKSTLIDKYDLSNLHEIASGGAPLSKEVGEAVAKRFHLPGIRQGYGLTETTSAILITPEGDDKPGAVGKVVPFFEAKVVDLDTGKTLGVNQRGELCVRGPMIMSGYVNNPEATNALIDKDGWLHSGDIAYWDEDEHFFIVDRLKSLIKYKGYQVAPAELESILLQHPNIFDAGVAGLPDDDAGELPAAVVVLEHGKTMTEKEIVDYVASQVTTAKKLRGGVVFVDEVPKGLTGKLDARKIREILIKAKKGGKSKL
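Purified P. pyralis luciferase (10nM final) with 10uM D-luciferin and 10uM ATP (Km levels) in 50mM Tris acetate pH 7.5, 10mM Mg acetate, 0.01% Tween-20, 0.05% BSA; qHTS 6-point titration, ~60 µM downward; luminescence read.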
ELG1 genotox – genotoxicity induction in ELG1-luciferase HEK293T cells | 330,000 tested, 1.3% active | Potency, µM (top dose mostly 46 µM), inactives show at the highest dose activity change, positive = activation, hits mostly activators | HEK293T ELG1-luciferase reporter, luminescence, 16 h; further: % of control where 0% means no effect; nearly all actives have a fitted effect of over 60% in size
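DMSO vehicle served as control against compound-treated ELG1-luciferase HEK293T cells; exposure lasted 16 hr at 37 °C and 5% CO2, followed by ONE-Glo luminescence detection after 30 min.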
Rab9 prom act – Rab9 promoter activation; Potency, µM (series often up to 9.22 µM), inactives show top-dose activation, negative = inhibition, actives largely listed as activators; Huh7 Rab9 promoter-luciferase reporter, luminescence, 24 h; 320,000 tested, 2.8% active; AID 485297; further: % of control where 0% means no effect; nearly all actives have a fitted effect of over 60% in size
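Cell-based reporter: Huh7 stable for Rab9 promoter-driven luciferase, plated in reduced-serum medium with 10% FBS at 1500 cells/well, compound-treated 24 h at 37 °C, luminescence read after 10 min reagent.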
KinaseGlo FLuc – counter-screen: inhibitors of Kinase-Glo firefly luciferase; 200,000 tested, 0.28% active; Kinase-Glo luciferase, ATP luminescence, 8 min; Q27757; Potency, µM (series often up to 38.3 µM), without a hit: top-dose activity change, negative = inhibition, usual class: inhibitors; further: on the % scale 0 is the no-effect control and ±100 the full control effect; nearly all actives have a fitted effect of over 60% in size
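Substrate mix (final 50 mM imidazole pH 7.2, 50 mM KCl, 7 mM MgCl2, 10 uM ATP, 0.01% Tween 20, 0.05% BSA) plus pin-tool compound, then Kinase-Glo detection mix; 8 min ambient, luminescence read.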
* marks the source's active call; other numbers are inactive results; ? = inconclusive; nt = not tested or not shown; [ ] = another dose, or the depositor's remark. Only some compounds are listed: those with a hit (about 7.3% of all), similar ones and a draw of the others. The call rests on the fitted dose curve; in most records, active means well fitted curve in the direction sought with a large enough effect; inconclusive means small, poorly fitted or top-dose-only effect, or another doubt; inactive means no such curve, though single readings can be large; an effect the other way counts as inactive or inconclusive. Potency means the concentration at half of the fitted maximal effect.

SMILES | SMN2 splice up | NPC1 promoter act | FLuc modulator | ELG1 genotox | Rab9 prom act | KinaseGlo FLuc
Cc1ccc(NC(=O)c2cc(-c3ccccc3)n[nH]2)cc1 | nt | 0% | ? | 6% | 0% | nt
Cn1c(N)c(C(=O)c2cc(-c3ccncc3)nc3ccccc23)c(=O)n(C)c1=O | 12% | -2% | 24µM* | ? | 0% | -12%
COc1ccc2c(c1)CC/C(=C\c1ccc(OC)c(Cn3nc(C)cc3C)c1)C2=O | -15% | -4% | ? | -21% | -4% | -1%
COc1ccc(CNC(=O)c2ccc(C(C)(C)C)cc2)cc1 | nt | 3.2µM* | 3µM* | ? | 2.8µM* | 1%
CC(C)(C)N1C(=O)Cc2c1nc(N)c1c(N)nc(N3CCCCC3CO)c(C#N)c21 (stereo unspecified) | 2% | 24% | 8.5µM* | 2% | 23% | -1%
CC(C)Nc1oc(-c2cccc3ccccc23)nc1C#N | 10% | 0% | 12µM* | ? | ? | 11%
CCOC(=O)c1sc2nc3c(SCC(=O)O)cc(C(=O)c4ccccc4O)cn3c(=O)c2c1C | 19% | 18% | 2.4µM* | 2% | 13% | -10%
O=C(O)CSc1nc2ccccc2o1 | -6% | 1% | -13% | 6% | 12% | -1%
COc1ccc(-n2nc(C(=O)NCC(=O)N3CCOCC3)c3ccccc3c2=O)cc1Cl | nt | -4% | 11µM* | 0% | 0% | nt
Cc1nn2c(-c3ccncc3)ccnc2c1Cl | -3% | -5% | -2% | 7% | -4% | -1%
O=C(CSc1nc2ccccc2c(=O)n1NC(=O)Cc1ccccc1)NCc1ccccc1 | -18% | 2% | 2% | -6% | 0% | -1%
COc1ccc(Br)c(C(=O)OCc2cc(=O)oc3cc(C)ccc23)c1 | nt | -1% | ? | 14% | -2% | nt
Cc1cc(NCCOCCO)n2ncc(-c3ccc(Cl)cc3)c2n1 | 10µM* | 1.3µM* | 1.3µM* | ? | 0.89µM* | -2%
Cc1nc2ccccc2c(=O)n1/N=C/c1ccccc1 | 4% | 3% | ? | 2% | 4% | -1%
Cc1ccnc(NC(=O)c2cccc(S(=O)(=O)N3CCCc4ccccc43)c2)c1 | nt | 0% | 4.8µM* | 7.3µM* | 0% | nt
COc1cccc(NC(=O)CCCn2c(=O)c3cccn3c3cccnc32)c1 | nt | nt | -11% | nt | nt | nt
Cn1cccc1C(=O)NCCc1ccccc1 | nt | 0.4µM* | 4.8µM* | 2.3µM* | 0.5µM* | nt
O=C(Nc1cccc(NC(=S)NC(=O)c2cccs2)c1)c1ccccc1 | 26% | 2% | -11% | 9% | -2% | 0%
CC(C)CNC(=O)C(=O)N/N=C/c1cccs1 | 3% | ? | ? | ? | ? | -4%
O=C(CC(=O)c1ccccc1)Nc1ccccn1 | nt | 2.5µM* | 11µM* | 15µM* | 1.8µM* | nt
O=C(Nc1ncccn1)c1cc(-c2cccc(Br)c2)nc2ccccc12 | -15% | 0% | 27µM* | -8% | -4% | 1%
CCCn1nc2cc(C(=O)NCCc3cccs3)ccc2c1OCC | 16µM* | ? | ? | 15% | ? | 4%
O=S(=O)(NNc1nccc(C(F)(F)F)n1)c1cccc(Cl)c1Cl | nt | -3% | -7% | -2% | 1% | nt
Nn1c(SCc2ccccc2F)nnc1-c1ccccn1 | nt | 4µM* | 15µM* | 18µM* | 1.4µM* | nt
c1ccc(Nc2ncnc3sccc23)cc1 | nt | 1% | ? | 0% | -1% | nt
SMILES | SMN2 splice up | NPC1 promoter act | FLuc modulator | ELG1 genotox | Rab9 prom act | KinaseGlo FLuc
COc1cccc(CNC(=O)CCC2CCCN(Cc3cc4ccccc4o3)C2)c1 (stereo unspecified) | -39% | -2% | 2% | -9% | -3% | -2%
O=S(=O)(Nc1ccc2c(c1)OCO2)c1cccs1 | -3% | 0% | -3% | -2% | 2% | -4%
COc1ccccc1C(=O)Nc1ccc(C(=O)O)cc1 | 9% | 0% | -13% | 3% | -1% | 1%
CCCn1c(C)cc(C(=O)COC(=O)c2nccnc2N)c1C | 10µM* | 1.1µM* | 3.4µM* | ? | 0.45µM* | -10%
O=C(Nc1ccc2ncccc2c1)c1ccccc1 | nt | -3% | -5% | 2% | 2% | nt
O=C(COc1ccccc1)Nc1nc2ccccc2[nH]1 | ? | ? | 12µM* | 4.5µM* | 3.5µM* | -5%
O=C(CCC1COc2ccccc2O1)NCC1COc2ccccc2O1 (stereo unspecified) | -18% | -3% | 0% | -1% | -1% | 0%
COc1cccc(/C=C/C(=O)Nc2ccc3[nH]c(=O)[nH]c3c2)c1 | ? | -1% | 9.5µM* | -1% | 15% | 1%
Cc1nc(NC(=O)c2cccs2)ccc1Br | 11µM* | 3.5µM* | 6µM* | ? | 3.5µM* | -13%
CS(=O)(=O)N(Cc1ccc(Cl)cc1)c1ccc(C(=O)NCCSc2ccccn2)cc1 | -3%[1.84 µM] | 1% | 2% | -5% | 4% | 1%
CCn1nnc(NC(=O)c2sc3ccccc3c2Cl)n1 | 11µM* | 2.2µM* | 9.5µM* | 21µM* | ? | -5%
O=C(NCCOc1ccccc1)C(=O)c1c[nH]c2ccccc12 | nt | 12% | 27µM* | 4% | 14% | nt
CC1=CC(=C2C(=O)c3ccccc3C2=O)C=C(C)N1C | 7% | 2.5µM* | 12µM* | ? | 2.5µM* | -7%
CCN(CC)c1ccc(/C=N/N(c2ccccc2)c2ccccc2)c(O)c1 | -10% | -1% | -11% | 0% | 2% | 0%
COc1ccccc1N1CCN(C(=O)c2cc(-c3ccccc3)on2)CC1 | nt | 0% | 2% | -1% | 0% | nt
Cc1ccc(S(=O)(=O)NCC(=O)OCC(=O)c2cc(C)n(-c3ccccc3)c2C)cc1 | ? | -1% | 15µM* | 3% | 0% | 0%
COC(=O)c1[nH]c2ccc(F)cc2c1NC(=O)C1=COCCO1 | 7% | -5% | -2% | 0% | -3% | 2%
C#CCn1cc(/C=N/Nc2nc3ccccc3[nH]2)c2ccccc21 | ? | -2% | 19µM* | 12% | 4% | 4%
CC(C)(C)c1ccc(OCc2cnc(Cl)s2)cc1 | 3% | 17% | 13µM* | ? | ? | -7%
O=c1ccc(/C=C/c2ccccc2)nn1Cc1ccccc1 | -17% | 1% | -1% | -1% | 1% | 18%
N#CC(=C=[N-])c1nc2ccccc2nc1-[n+]1cccc(NC(=O)c2ccccc2)c1 | nt | 4% | -4% | 1% | 0% | nt
Cc1nn(-c2nnc(NCc3ccccc3)nn2)c(C)c1Br | nt | 23% | 21µM* | ? | ? | -6%
